High-throughput results: PubChem BioAssay, National Center for Advancing Translational Sciences (NCATS)
VDR inhibitor: Inhibitors of the vitamin D receptor (VDR): qHTS | VDR-SRC2-3 peptide fluorescence polarization, 2 h | Potency, µM, for the others: max response, negative = inhibition, actives largely listed as inhibitors | hit rate 0.93% among 400,000 | AID 504847, 2011; also: % is scaled to controls: 0 for no effect and ±100 for the full control effect
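Two reagent solutions held at 4 deg C in the dark were dispensed, compounds pinned at 23 nl, and the mixture incubated 2 h at room temperature. Read-out: fluorescence polarization of VDR–SRC2-3 peptide binding.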
GCN5L2 inh: qHTS Assay for Inhibitors of GCN5L2 | AID 504327, 2011 | hit rate 0.21% among 390,000 | Potency, µM (titrated, usually from 58.9 µM), inactives show at the highest dose activity change, negative = inhibition, actives largely listed as inhibitors | Histone acetyltransferase KAT2A (Homo sapiens), Q92830 | GCN5L2 HAT assay, ThioGlo1 CoA-SH fluorescence; also: % is scaled to controls: 0 for no effect and ±100 for the full control effect
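Compounds, pin-transferred from DMSO stocks, meet 20nM GCN5L2 for 15 min before the reaction begins with H3(1-25) peptide (75uM) and acetyl-CoA (70uM). Thiol-reactive ThioGlo1 reports CoA release over 20 min at room temperature.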
GLS inh: qHTS for Inhibitors of Glutaminase (GLS); Glutaminase kidney isoform, mitochondrial (Homo sapiens), O94925; GLS enzymatic activity, qHTS titration; Potency, µM (doses to about 45.5 µM), without a hit: at the top dose activity change, negative = inhibition, usual class: inhibitors; hit rate 0.21% among 410,000; also: % is scaled to controls: 0 for no effect and ±100 for the full control effect
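Coupled fluorescence readout: glutamate oxidase/HRP/Amplex Red detect glutamate formed by hKGA from L-glutamine (1 mM solution added). Buffer 45 mM KH2PO4 pH 8.2, 0.02% Tween-20; reads at t0 and 30 min RT.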
PKM2 activator: qHTS Assay for Activators of Human Muscle isoform 2 Pyruvate Kinase; Potency, µM (highest dose often 57.5 µM), for the others: at the top dose activation, most hits filed as activators; hit rate 0.34% among 260,000; purified PKM2, Kinase-Glo ATP luminescence, activation; response scale: 0% is enzyme alone, no compound; Pyruvate kinase PKM (Homo sapiens), P14618; also: % is scaled to controls: 0 for no effect and ±100 for the full control effect; nearly all actives have a fitted effect of over 55% in size
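ATP formation by purified human PK-M2, quantified via coupled luciferase luminescence after 1 h at room temperature with 0.1 mM ADP and 0.5 mM PEP final.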
Mito fusion yeast: qHTS Assay for Small Molecule Inhibitors of Mitochondrial Division or Activators of Mitochondrial Fusion; S. cerevisiae fusion-defective mutant growth rescue, CellTiterGlo 48 h; Potency, µM (titrated, usually from 46.1 µM), without a hit: at the highest dose growth rescue (activation), actives largely listed as activators; hit rate 0.23% among 320,000; AID 485298, 2010; also: % of control where 0% means no effect; nearly all actives have a fitted effect of over 45% in size
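Yeast fusion mutant, YPEG (non-fermentable carbon), compound, 48 h at 37C non-permissive; CellTiterGlo added, 10 min RT, luminescence read. Rescued growth = division inhibition.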
PLK1 PBD inh: qHTS for Inhibitors of PLK1-PDB (polo-like kinase 1 - polo-box domain): Primary Screen | Serine/threonine-protein kinase PLK1 (Homo sapiens), P53350 | Plk1 PBD binding of FITC phosphopeptide, fluorescence polarization | Potency, µM, without a hit: max response, negative = inhibition, usual class: inhibitors | hit rate 2.8% among 360,000; also: series mostly up to about 57 µM; % is scaled to controls: 0 for no effect and ±100 for the full control effect; nearly all actives have a fitted effect of over 65% in size
Target sequence (P53350 whole entry, looked up, the tested form may be a part): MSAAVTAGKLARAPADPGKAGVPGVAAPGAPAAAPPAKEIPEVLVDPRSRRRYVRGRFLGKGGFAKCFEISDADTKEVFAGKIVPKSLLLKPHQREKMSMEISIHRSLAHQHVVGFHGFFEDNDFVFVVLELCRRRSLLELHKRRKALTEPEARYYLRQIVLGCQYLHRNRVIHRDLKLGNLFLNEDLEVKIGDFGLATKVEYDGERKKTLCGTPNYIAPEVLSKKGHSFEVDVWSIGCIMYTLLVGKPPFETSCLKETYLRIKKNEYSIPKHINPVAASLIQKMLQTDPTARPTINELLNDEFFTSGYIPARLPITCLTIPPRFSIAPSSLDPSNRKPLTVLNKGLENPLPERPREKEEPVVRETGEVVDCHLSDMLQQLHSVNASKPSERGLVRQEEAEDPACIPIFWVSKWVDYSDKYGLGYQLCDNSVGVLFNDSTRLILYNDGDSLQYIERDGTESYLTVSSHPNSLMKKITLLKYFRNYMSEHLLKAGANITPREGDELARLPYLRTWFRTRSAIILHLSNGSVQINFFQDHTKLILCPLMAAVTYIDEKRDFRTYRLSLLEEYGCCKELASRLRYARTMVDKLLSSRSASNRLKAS
Active calls of the source: *; ? = inconclusive; · = not tested or not shown; ! = not confirmed by another sample; [ ] = dose if it differs, or a comment. Shown are actives, neighbours in structure and some others; about 3.4% of the full set was active somewhere. Calls follow the shape of the dose curve; as a rule, active = well fitted curve in the direction sought with a large enough effect; inconclusive = small, poorly fitted or top-dose-only effect, or another doubt; inactive = no such curve, though single readings can be large; an effect the other way counts as inactive or inconclusive. Potency is read from the fitted curve at half-maximal effect.

SMILES	VDR inhibitor	GCN5L2 inh	GLS inh	PKM2 activator	Mito fusion yeast	PLK1 PBD inh
CC1CCN(S(=O)(=O)c2ccc3c(c2)CCN3C(=O)C2CCC2)CC1	-16%	1%	27%	·	1%	24µM*
COc1ccc(CCn2c(C)c(C(C)=O)c3cc(OC(=O)c4ccco4)ccc32)cc1OC	4%	0%	1%	-3%	-8%	24µM*
CCCCNC(=O)COC(=O)c1cc2c(C)nn(-c3ccccc3)c2s1	17%	-3%	1%	-5%	3%	-7%
CCC(CCC(C)C1CCC2C3CC=C4CC(OC(C)=O)CC[C@@]4(C)C3CC[C@@]12C)C(C)C (stereo not given in full)	0%	0%	·	·	·	·
COc1ccc(N2C(=O)C(Cl)=C(Nc3ccccc3OC)C2=O)cc1	-8%	-7%	15%	7%	-7%	2%
CS(=O)(=O)N(Cc1ccccc1Cl)c1ccc(C(=O)NCc2ccccn2)cc1	-16%	-3%	1%	-4%	-2%	4%
COc1cccc(-c2nn(C)c3sc(C(=O)NCc4ccc(OC)cc4OC)cc23)c1	-19%	-14%	8%	·	·	·
CCCN1C(=O)c2ccccc2NC1c1ccc(OC)c(COc2cccc(OC)c2)c1 (stereo not given)	-11%	·	·	·	·	·
COc1cccc(-c2nn3c(-c4ccccn4)nnc3s2)c1	4%	1%	-8%	-3%	-4%	-8%
CCNc1ncc2nc(C)c(=O)n(C[C@H]3CCCO3)c2n1	4%	-8%	·	·	·	·
COc1ccc(NC(=O)c2cc(S(=O)(=O)N3CCCC3)ccc2OC)cc1	-27%	-3%	26%	·	11%	17µM*
Cc1cc(NC(=O)CSc2ccc(-c3ccccc3)nn2)no1	-5%	?	5%	16µM*	-3%	-7%
O=C1COc2ccc(C(=O)NC3CC3)cc2N1	-12%	-5%	3%	1%	2%	-21%
Cc1ccc(C2CC(=O)n3nc(-c4ccc(Cl)cc4)nc3S2)cc1 (stereo not given)	-15%	-5%	12%	·	·	·
CCOC(=O)Cc1ccc(NC(=O)c2ccc(C(C)(C)C)cc2)cc1	-8%	0%	?	0%	12%	5.3µM*
CC(C)(C)c1ccc(/C=N/NC(=S)NCc2ccccc2)cc1	12%	-17%	2%	3%	-2%	-4%
c1csc(CNc2ncnc3ccc(-c4ccc5c(c4)OCO5)cc23)c1	-2%	-16%	3%	·	11%	·
COc1ccc(Nc2nnc(-c3ccc(O)cc3)c3ccccc23)cc1C(N)=O	-10%	-19%	7.9µM*	2%	-2%	0%
O=C1C(c2ccccc2)SC(=Nc2ccccc2)N1S(=O)(=O)c1ccccc1 (stereo not given)	89µM*	-9%	-2%	-12%	1%	17µM*
CC(C)(CNC(=O)c1cccc(S(=O)(=O)Nc2ccc(SC(F)F)cc2)c1)N1CCOCC1	-24%	·	17%	·	·	13µM*
CCC(=O)N(C)CCc1cc2c(c(OC)c1/C=N/NC(=O)c1ccccc1O)OCO2	1%	-7%	3%	7%	-2%	0%
CCC(Oc1ccccc1)C(=O)Nc1ccc(S(=O)(=O)Nc2cnc3ccccc3n2)cc1 (stereo not given)	-5%	-3%	-9%	3%	4%	-11%
Cc1cccc(-c2nnc(C3CCN(S(=O)(=O)c4cccc(Cl)c4)CC3)o2)c1	?	-8%	10%	·	·	·
CN1C(=O)c2ccc(NC(=O)CSc3ccccc3)cc2C1=O	-2%	-3%	0%	3%[0.46 µM]	-6%	-11%
Cn1c(SCC(=O)NC(c2ccccc2)c2ccccc2)nnc1-c1cccs1	?	-3%	-8%	-15%	-1%	27µM*
COc1cccc(C(=O)OCC(=O)c2ccc(Br)s2)c1OC	3%	-8%	21%	·	-2%	-6%
COc1ccc(OC)c(NC(=O)C2CCCN(S(=O)(=O)c3cccc4nsnc34)C2)c1 (stereo not given)	-20%	-4%	?	-2%	-1%	3.4µM*!
